The results in this text go back to PubChem BioAssay.

Records with an inconclusive call do not appear. The source made the active and inactive calls.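 The calls were made as follows, unless noted: active = viability at or under a set limit in both replicates, limit being median viability minus 3 SD (cut at about 48% in these data, passing the limit was not always enough); inconclusive = at or under the limit in just one replicate; inactive = at or above the limit in both replicates.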

The nature of assay [1]: reducers of endogenous Her2 protein level, primary screen, SKBR3 breast tumor cells, AlphaScreen, ATP viability (AID 461;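 active = Her2 level under about 52% in both replicate screens, with viability over 70% of control, limit read from the data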;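 as to Her2 level: lower value means less Her2 protein in the cells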;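 as to viability: percent of carrier control wells set as 100% viability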). Conditions: 18-24 h, measured here: SKBR3 viability, ATP luminescence, at 10 µM. A general note: Alpha assays give light when donor and acceptor beads are brought close together.
For assay [2], the target named is Receptor tyrosine-protein kinase erbB-2 (Homo sapiens) (UniProt P04626). The assay is described as above. Conditions: 18-24 h, at 10 µM, stronger effect = lower value.
Receptor tyrosine-protein kinase erbB-2 (Homo sapiens), sequence (P04626 whole entry, looked up): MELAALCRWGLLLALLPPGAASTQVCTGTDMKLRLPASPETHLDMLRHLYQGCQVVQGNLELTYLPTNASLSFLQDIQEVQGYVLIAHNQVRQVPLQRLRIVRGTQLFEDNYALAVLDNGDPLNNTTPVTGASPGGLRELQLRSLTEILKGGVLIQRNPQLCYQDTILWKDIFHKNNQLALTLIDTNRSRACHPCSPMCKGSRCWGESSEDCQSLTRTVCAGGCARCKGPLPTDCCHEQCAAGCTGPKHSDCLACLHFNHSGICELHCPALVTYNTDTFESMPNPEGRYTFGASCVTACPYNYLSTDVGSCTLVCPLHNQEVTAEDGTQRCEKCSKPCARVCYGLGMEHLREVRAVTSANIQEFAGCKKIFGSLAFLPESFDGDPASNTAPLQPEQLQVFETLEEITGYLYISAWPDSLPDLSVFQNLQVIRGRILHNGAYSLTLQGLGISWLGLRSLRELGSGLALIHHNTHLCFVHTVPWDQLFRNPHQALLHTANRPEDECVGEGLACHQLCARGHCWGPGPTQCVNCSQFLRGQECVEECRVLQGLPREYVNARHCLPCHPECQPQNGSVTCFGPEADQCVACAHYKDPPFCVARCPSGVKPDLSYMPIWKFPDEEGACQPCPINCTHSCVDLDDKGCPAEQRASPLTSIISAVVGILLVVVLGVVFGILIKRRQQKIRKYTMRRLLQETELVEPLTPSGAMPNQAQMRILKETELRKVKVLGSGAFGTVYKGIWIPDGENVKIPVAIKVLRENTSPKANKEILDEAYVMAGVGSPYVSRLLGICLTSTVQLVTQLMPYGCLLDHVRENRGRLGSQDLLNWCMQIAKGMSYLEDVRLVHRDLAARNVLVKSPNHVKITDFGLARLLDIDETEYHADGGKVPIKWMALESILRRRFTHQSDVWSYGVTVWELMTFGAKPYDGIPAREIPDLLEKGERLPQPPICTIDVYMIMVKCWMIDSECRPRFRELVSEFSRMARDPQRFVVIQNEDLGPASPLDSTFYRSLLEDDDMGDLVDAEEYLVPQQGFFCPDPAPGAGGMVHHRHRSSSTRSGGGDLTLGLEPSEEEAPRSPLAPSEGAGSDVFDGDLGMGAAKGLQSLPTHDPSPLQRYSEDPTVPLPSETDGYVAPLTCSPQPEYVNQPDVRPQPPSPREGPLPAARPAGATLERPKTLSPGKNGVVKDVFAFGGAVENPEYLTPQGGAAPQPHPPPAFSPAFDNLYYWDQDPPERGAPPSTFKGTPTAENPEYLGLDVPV
The nature of assay [3]: SK-BR-3 cell growth inhibitors, pilot screen, 24 h, human (AID 572;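 active = viability at or below 10% of carrier control in both of two separate runs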;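 also: compound exposure lasted between 18 and 24 h rather than exactly 24 h; 100% = carrier-treated control wells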). Conditions: SK-BR-3 viability, CellTiter-Glo luminescence, at 10 µM, stronger effect = lower value. (In general: Cellular ATP, detected with luciferase, serves as a proxy for viable cell number.)
A short description of assay [4]: HUVEC growth inhibition – cell-based, human, primary screen (AID 575;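 active = viability at or below 30% in both replicate assays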;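 also: 100% = median of untreated cell wells with 0.1% DMSO on each plate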). Conditions: HUVEC proliferation, CellTiter-Glo luminescence, 72 h; at 10 µM; stronger effect = lower value.
The nature of assay [5]: growth inhibitors of H69AR lung tumor, primary screen, human, duplicate replicates (AID 580).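 Also: 100% = mean luminescence of untreated wells and 0% = no signal.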 Conditions: H69AR lung tumor cells viability, ATP luminescence, 72 h; at 10 µM; stronger effect = lower value.
Assay [6] in a line: reversal of MRP1-mediated doxorubicin resistance, pilot screen, H69AR cells, doxorubicin co-treatment (AID 601;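 active = viability loss from added drug above about 55%, and viability with drug at most 40%, in both replicates, limit read from the data, passing the limit was not always enough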). As to conditions: CellTiter-Glo, 72 h, at 10 µM; for differential viability (reversal): stronger effect = higher value.
Assay [7] in a line: 384-well plate pilot, post-Golgi transport modulator project, inhibition of yeast transport mutant growth (AID 636; in the data active = inhibition above about 31%). Conditions: absorbance 615 nm, about 18 h, stronger effect = higher value.
Assay [8] is described as follows: growth suppression of yeast trafficking mutant, preliminary HTS, modulators of trafficking downstream of Golgi apparatus project, 1536-format plate, OD 615 nm (AID 637; in the data active = inhibition above about 30%). As to conditions: yeast transport mutant growth, absorbance 615 nm, 18 h; stronger effect = higher value.
A short description of assay [9]: OD615 S. cerevisiae growth inhibition, permissive medium, pilot counter-assay, permissive growth control for S. cerevisiae lifespan shortening project (AID 705;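 active = growth inhibition above 25% in both replicates, a cutoff set 3 SD above the mean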). Conditions: OD615, 24 h, at 10 µM, stronger effect = higher value.
Assay [10] is described as follows: Restrictive medium S. cerevisiae growth inhibition, OD615, pilot screen of yeast lifespan reduction project, restrictive growth control (AID 706;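 active = growth inhibition above a set limit, 3 SD over mean compound inhibition, in both replicates, cut at about 43% in these data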;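 also: modified DeaD lifespan yeast strain shifted to restrictive glucose medium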). As to conditions: OD615, 48 h, at 10 µM, stronger effect = higher value.
A short description of assay [11]: viability gain of MRP-1-high H69AR cells under doxorubicin, pilot screen, MRP-1 activator project, CellTiter-Glo, duplicate (AID 807;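 active = viability increase at or above a cutoff of the median across tested compounds plus 3 SD, cut at about 8.5% in these data, passing the limit was not always enough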;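 also: compound pretreatment 18-22 h then 72 h combined with doxorubicin; 0% = doxorubicin alone and 100% = vehicle without doxorubicin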). Conditions: H69AR viability with doxorubicin, CellTiter-Glo luminescence; at 10 µM; stronger effect = higher value.
Assay [12] can be described thus: growth suppression of beta-catenin knockout HCT116, pilot screen, human colon tumor cells (AID 823;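 active = cell viability at or below a set limit in both duplicate runs, the limit being the all-compound median minus 4 SD, cut at about 23% in these data, passing the limit was not always enough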;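 also: 0% = wells killed by 20 µM Hyamine and 100% = untreated DMSO cell wells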). Conditions: CellTiter-Glo, 60 h, at 10 µM, stronger effect = lower value.
Assay [13] can be described thus: growth suppression of PTEN-deleted HCT116, pilot screen, cell-based, HCT116 clonal line, CellTiter-Glo (AID 824;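 active = viability at or below 27.92% in each of two runs, the all-compound median minus 4 SD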;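 also: 0% = 20 µM Hyamine control and 100% = vehicle cell control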). As to conditions: 60 h, at 10 µM, stronger effect = lower value.
Assay [14] can be described thus: inhibitors of the yeast RAM network, pilot screen, dse1pr::URA3 reporter, 5-FOA selection (AID 869;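 active = inhibition over a set limit, the all-compound mean plus 3 SD, in both replicate runs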;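 also: 0% = DMSO wells with no growth and 100% = 10 µM 1-NA-PP1 with full growth; RAM network block rescues cells from 5-FOA so hits raise OD615 growth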). Conditions: S. cerevisiae dse1pr::URA3 5-FOA growth, OD615, 2 d; at 10 µM; stronger effect = higher value; strain carries analog-sensitive mutant Cbk1 kinase.
Assay [15] can be described thus: RAM signaling pathway blockade in yeast – S. cerevisiae, Pdr1DBD-CYC8 efflux-inhibited sensitized strain, primary screen (AID 1298;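 active = RAM network inhibition above 8.4% in each of two replicates, 3 SD over the compound average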;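 also: 0% = DMSO untreated cells without growth and 100% = 10 µM 1-NA-PP1 full growth; higher means more yeast growth rescued from 5-FOA killing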). As to conditions: S. cerevisiae cbk1-as DSE1-URA3 strain, 5-FOA growth OD615, 2 d; at 50 µM; stronger effect = higher value.
Setting [16] is: H69AR cells + 2 uM doxorubicin, measured here: viability with 2 uM doxorubicin, stronger effect = lower value.
The mark [17] stands for this setting: H69AR cells, compound alone cytotoxicity.

Usually viability stands for a read-out of living cells in per cent, often relative to untreated cells. The inhibition is the change of the read-out against control, counted positive when it falls. On to `CCOC(=O)c1c(C)n(OCc2ccccc2)c2ccc3c(no[n+]3[O-])c12`, for which the viability is 60% in assay [1]; 60% (inactive) in assay [3]; 64.8% (inactive) in [4]; 52.9% (inactive) in assay [5]; 67.1% in assay [6] (setting [16]); 52.9% in [6] (setting [17]). Moreover, the figures for the viability in assay [12] and in [13] were 62.8% (inactive) and 62.9% (inactive), respectively. In assay [2], the Her2 level was 78.5% (inactive). For the same molecule, in assay [6] (H69AR cells + 2 uM doxorubicin), the differential viability (reversal) is -14.2% (inactive). Further, the inhibition in [7] is -3.24% (inactive); in assay [8], -2.95% (inactive); in assay [14] it was 1.99% (inactive). The growth inhibition was -12.4% (inactive) in assay [9] and -11.1% (inactive) in assay [10]. Besides, in assay [11], the viability increase is -3.24% (inactive). The RAM network inhibition in assay [15] was 5.8% (inactive).

On to `CCOc1ccc(Cn2nnc(C(=O)Nc3cc(C)cc(C)c3)c2N)cc1`, for which the viability in assay [1] is 89.5%; in assay [3], 89.5% (inactive); in [4] it was 80.4% (inactive); in [5], 86.2% (inactive); in assay [6] (setting [16]), 78.3%; in assay [6] (setting [17]) it was 86.2%. For the same molecule, the viability in assay [12] is 73% (inactive); in assay [13], 77.8% (inactive). In assay [2], the Her2 level was 90.5% (inactive). Moreover, in assay [6] (H69AR cells + 2 uM doxorubicin), the differential viability (reversal) is 7.9% (inactive). Further, the inhibition in assay [7] was 0% (inactive); in assay [8], -3.28% (inactive); in [14] it was 3.23% (inactive). Further, the growth inhibition was -7.71% (inactive) in assay [9] and 1.04% (inactive) in assay [10]. Moreover, the viability increase in assay [11] was -3.02% (inactive). In addition, the RAM network inhibition in [15] is 8.35% (inactive).

Consider `CCCCn1c2c(c3ccccc31)CCc1nonc1-2`, for which the viability in [1] was 107%; in assay [3], 107% (inactive); in assay [4] it was 89.6% (inactive); in assay [5], 103% (inactive); in [6] (setting [16]), 105%; in assay [6] (setting [17]), 103%. In addition, the viability is 80.4% (inactive) in [12] and 78.4% (inactive) in [13]. Besides, the Her2 level in assay [2] was 108% (inactive). Moreover, the differential viability (reversal) in assay [6] (H69AR cells + 2 uM doxorubicin) was -2.16% (inactive). Besides, the results for the inhibition in assay [7], in assay [8] and in [14] were -0.77% (inactive), -3.67% (inactive) and 2.28% (inactive), respectively. The growth inhibition in assay [9] was -8.86% (inactive); in assay [10], -29.4% (inactive). Also, the viability increase in [11] is 1.75% (inactive). For the same molecule, the RAM network inhibition in [15] was 2.83% (inactive).

In the case of `CCCc1cc(C(=O)Nc2ccc(C(C)=O)cc2)no1`, the viability in [1] was 80.5%; in [3], 80.5% (inactive); in [4], 77.7% (inactive); in assay [5], 99.5% (inactive); in assay [6] (setting [16]) it was 93.9%; in [6] (setting [17]) it was 99.5%. Further, the figures for the viability in assay [12] and in [13] were 98.5% (inactive) and 104% (inactive), respectively. Further, in [2], the Her2 level was 91% (inactive). For the same molecule, the differential viability (reversal) in assay [6] (H69AR cells + 2 uM doxorubicin) is 5.59% (inactive). The figures for the inhibition in [7], in [8] and in assay [14] were 1.92% (inactive), -1% (inactive) and 2.74% (inactive), respectively. Besides, the growth inhibition in [9] is -0.51% (inactive); in [10], -1.09% (inactive). Further, in [11], the viability increase is -0.27% (inactive). The RAM network inhibition in [15] was 6.52% (inactive).

As for `CCN1CCN(Cc2ccc(NC(=O)Nc3ccccc3)cc2)CC1`, the viability in assay [1] was 82%; in [3] it was 82% (inactive); in assay [4], 82.5% (inactive); in assay [5], 88.7% (inactive); in assay [6] (setting [16]), 89.3%; in assay [6] (setting [17]) it was 88.7%. The viability is 103% (inactive) in [12] and 98.7% (inactive) in assay [13]. For the same molecule, in assay [2], the Her2 level was 106% (inactive). In addition, the differential viability (reversal) in assay [6] (H69AR cells + 2 uM doxorubicin) was -0.57% (inactive). The inhibition in [7] was 2.82% (inactive); in assay [8], 0.33% (inactive); in assay [14], 1.09% (inactive). Also, the growth inhibition in [9] and in assay [10] was -11.3% (inactive) throughout. Further, the viability increase in assay [11] is 0.37% (inactive). Further, the RAM network inhibition in assay [15] was 1.93% (inactive).
